In PubChem BioAssay (NCATS):
Several values for one entry are separate records, joined by “and”; a condition that tells them apart may be missing. Equal entries are not always repeated. Inconclusive results are not listed. Activity calls are given as the source filed them. Unless noted, the call rests on the fitted dose curve; in most records, active means well fitted curve in either direction with a large enough effect (not every such curve was filed as active); inconclusive means small, poorly fitted or top-dose-only effect, or another doubt; inactive means flat fitted curve, though single readings scatter.

Columns and labels:
[1] = AP1 Signaling Pathway (AID 357);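 further: ME-180 reporter cells stimulated with EGF at its EC50 level; on the % scale 0 is the no-effect control and ±100 the full control effect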
Procedure, shortened: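 Read-out was the 460nm/530nm emission ratio (excitation 405nm) after CCF4 loading for 2.5 hours at room temperature. Cells carried an AP-1-driven beta-lactamase reporter, were stimulated with EC50 EGF plus compound for 5 hours, and AC50 values came from titrations.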

[2] = Cell Viability - BJ (AID 421; calls by dose curve;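 further: potency means the concentration at half of the fitted maximal effect; cells exposed to compound for 40 hours at 37 °C before readout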); settings: BJ fibroblast viability, qHTS
Procedure, shortened: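 Quantitative HTS: ATP depletion in BJ cells after 40 hr compound exposure in complete culture medium, detected with CellTiter-Glo; AC50 from standard Hill fits.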

[3] = Cell Viability - Jurkat (AID 426;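 active means dose-dependent loss of cell ATP signal giving a full or clear fitted curve, ranked by lower potency value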;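 further: potency means the concentration at half of the fitted maximal effect; cells exposed to compound for 40 hours at 37 °C before ATP read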); settings: qHTS
Procedure, shortened: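 Cells of the human T-cell leukemia line Jurkat (E6-1) are seeded at 5000 per well, treated with compound across a concentration range for 40 hours at 37 °C, then lysed with CellTiter-Glo; luminescence reports ATP.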

[4] = Cell Viability - Hek293 (AID 427;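 active means compounds whose dose-response curve shows a full or clear partial loss of cell viability, called from curve shape rather than a numeric limit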;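 further: potency means the concentration at half of the fitted maximal effect; cells exposed to compound for 40 hours at 37 °C before reading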); settings: qHTS
Procedure, shortened: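 AC50 values derive from Hill-modelled concentration-response of ATP-based luminescence, normalized between DMSO-only and 100 uM tamoxifen controls. Cells were exposed in complete culture medium for 40 hr at 37 °C before detection.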

[5] = Cell Viability - HepG2 (AID 433; calls by dose curve;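 further: potency means the concentration at half of the fitted maximal effect; potency for ATP loss meaning cytotoxicity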); settings: qHTS
Procedure, shortened: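 Cytotoxicity is scored as loss of intracellular ATP in HepG2 cells exposed to compounds for 40 h. Concentration-response curves, normalized to DMSO and 100 uM tamoxifen, give AC50 values.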

[6] = Cell Viability - MRC5 (AID 434; calls by dose curve;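 further: potency means the concentration at half of the fitted maximal effect; potency reflects cytotoxicity seen as loss of intracellular ATP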); settings: MRC5 lung fibroblast viability, qHTS
Procedure, shortened: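 ATP luminescence read-out (CellTiter-Glo, 20 min RT) after 40 hr, 37 °C compound exposure of 1500 MRC5 cells/well. Data normalized to DMSO (basal) and 100 uM tamoxifen (100% inhibition); AC50 from standard Hill equation.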

[7] = Cell Viability - SK-N-SH (AID 435; calls by dose curve;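 further: potency means the concentration at half of the fitted maximal effect; compound exposure lasted 40 h at 37 °C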); settings: SK-N-SH neuroblastoma cell viability qHTS
Procedure, shortened: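 Cells seeded at 1500 per well and incubated 5 hr at 37 °C. Compound added, then 40 hr at 37 °C. CellTiter-Glo added, 20 min at room temperature, luminescence read.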

[8] = NFAT Signaling Pathway (AID 444); settings: Jurkat NFAT-bla M1, carbachol, beta-lactamase ratio, 5 h;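 further: carbachol stimulus at about its EC50 of 1 µM final; on the % scale 0 is the no-effect control and ±100 the full control effect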
Procedure, shortened: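 Jurkat cells with NFAT-driven β-lactamase reporter and co-expressed M1 receptor, stimulated with carbachol (final 1 uM, ~EC50), compound titration, 5 h at 37 °C. CCF4 loaded 1 h at RT; 460/530 nm ratio gave %activity and AC50.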

[9] = Stat Signaling Pathway (AID 446);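 further: ME-180 cervical cancer cells given 40 pM IL-6 alongside compound; SIE-controlled beta-lactamase reporter measured as 460/530 nm FRET emission ratio; on the % scale 0 is the no-effect control and ±100 the full control effect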
Procedure, shortened: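 Overnight-plated ME-180 cells bearing a STAT Inducible Element beta-lactamase reporter; 5 h co-exposure to compound and 40 pM IL-6; values normalized to 300 pM IL-6 and 125 nM JAK inhibitor controls.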

[10] = biological target: Glucocorticoid receptor (Homo sapiens) (UniProt P04150); test: GR-GFP Redistribution (AID 450;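 active means compounds whose dose series gives a full or clear partial fitted curve of increased nuclear translocation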; further: potency means the concentration at half of the fitted maximal effect); settings: U2OS GR-GFP nuclear translocation, laser cytometry, 2 h
[11] = biological target: Mitogen-activated protein kinase 10 (Mus musculus) (UniProt Q61831); test: JNK3 AlphaScreen Assay (AID 530);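 further: kinase came from lysate of stimulated human HepG2 cells; signal reports phosphorylation of biotinylated GST-cJun 1-79 at Ser73 with 10 µM ATP; on the % scale 0 is the no-effect control and ±100 the full control effect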
Procedure, shortened: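 Activity was read by AlphaScreen after JNK3-containing HepG2 lysate (cytokine pre-activated) phosphorylated biotinylated GST-cJun with 10 uM ATP at room temperature. Phospho-Ser73 cJun antibody with Protein-A acceptor beads provided detection.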

[12] = Cell Viability - N2a (AID 540; active means well fitted curve in the direction sought with a large enough effect; an effect the other way counts as inactive or inconclusive;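 further: cells exposed to compound for 40 h at 37 °C; nearly all actives have a fitted effect of over 45% in size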; further: potency means the concentration at half of the fitted maximal effect;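 on activity change, negative = cytotoxicity: plate controls were DMSO alone for no effect and tamoxifen control for full effect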); settings: N2a mouse neuroblastoma cell viability; activity change, negative = cytotoxicity: at 92.2 µM (top of the series)
Procedure, shortened: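 Cytotoxicity was scored as loss of cellular ATP in N2a cells, a mouse neuroblastoma line. Compounds are applied in a qHTS concentration series for 40 hr at 37 °C.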

[13] = Cell Viability - NIH 3T3 (AID 541; active means well fitted curve in the direction sought with a large enough effect; an effect the other way counts as inactive or inconclusive;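 further: plate controls were DMSO alone for no effect and tamoxifen positive control for full effect; nearly all actives have a fitted effect of over 25% in size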); settings: NIH 3T3 cell viability, qHTS; activity change, negative = cytotoxicity: at 92.2 µM (top of the series)
Procedure, shortened: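 Cells seeded at 1000/well, rested 5 hr at 37 °C, then dosed and incubated 40 hr at 37 °C. CellTiter-Glo added, 20 min room temperature, luminescence read. AC50 by Hill fit.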

[14] = Cell Viability - HUV-EC-C (AID 542; active means well fitted curve in the direction sought with a large enough effect; an effect the other way counts as inactive or inconclusive; further: on the % scale 0 is the no-effect control and ±100 the full control effect; nearly all actives have a fitted effect of over 35% in size)
Procedure, shortened: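 Cells were seeded at 1000 per well and incubated 5 hr at 37 °C before compound addition. After 40 hr at 37 °C, CellTiter-Glo reagent was added for 20 min and luminescence read. AC50 values came from Hill-equation modelling.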

[15] = Cell Viability - H-4-II-E (AID 543; active means well fitted curve in the direction sought with a large enough effect; an effect the other way counts as inactive or inconclusive; further: nearly all actives have a fitted effect of over 35% in size; further: potency means the concentration at half of the fitted maximal effect)
Procedure, shortened: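 Cells seeded at 1500 per well and rested 5 hr; compounds added; 40 hr incubation at 37 °C; CellTiter-Glo added, 20 min at room temperature; luminescence read. Hill-equation fits gave AC50.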

[16] = Cell Viability - SH-SY5Y (AID 544; active means well fitted curve in the direction sought with a large enough effect; an effect the other way counts as inactive or inconclusive; further: nearly all actives have a fitted effect of over 55% in size; further: potency means the concentration at half of the fitted maximal effect;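 on viability change, negative = cytotoxic: 0% = DMSO alone and -100% = 100 µM tamoxifen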); settings: SH-SY5Y neuroblastoma cell viability; viability change, negative = cytotoxic: at 92.2 µM (top of the series)
Procedure, shortened: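 Cells were plated at 1500 per well and allowed 5 hr at 37 °C. Compounds were added across a concentration range and incubated 40 hr at 37 °C. CellTiter-Glo was added for 20 min at room temperature before luminescence reading.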

[17] = Cell Viability - Renal Proximal Tubule (AID 545; active means well fitted curve in the direction sought with a large enough effect; an effect the other way counts as inactive or inconclusive; further: nearly all actives have a fitted effect of over 40% in size; further: potency means the concentration at half of the fitted maximal effect;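 on activity change, negative = cytotoxicity: 0% = DMSO only and -100% = 100 µM tamoxifen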)
Procedure, shortened: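 Cytotoxicity is scored as a concentration-dependent drop in cellular ATP in primary rat renal proximal tubule cells exposed for 40 hr. AC50 derives from Hill modelling.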

[18] = Cell Viability - Mesenchymal (AID 546; active means well fitted curve in the direction sought with a large enough effect; an effect the other way counts as inactive or inconclusive;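 further: cells exposed to compound for 40 hours before reading; 0% = DMSO only and -100% = 100 µM tamoxifen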)
Procedure, shortened: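 Human renal mesenchymal cells (glomerulus-derived), 1000 cells/well, 5 hr 37 °C pre-incubation; compound 40 hr, 37 °C; CellTiter-Glo, 20 min RT; luminescence; AC50 via Hill equation.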

Chain of Glucocorticoid receptor (Homo sapiens) (P04150 whole entry, looked up): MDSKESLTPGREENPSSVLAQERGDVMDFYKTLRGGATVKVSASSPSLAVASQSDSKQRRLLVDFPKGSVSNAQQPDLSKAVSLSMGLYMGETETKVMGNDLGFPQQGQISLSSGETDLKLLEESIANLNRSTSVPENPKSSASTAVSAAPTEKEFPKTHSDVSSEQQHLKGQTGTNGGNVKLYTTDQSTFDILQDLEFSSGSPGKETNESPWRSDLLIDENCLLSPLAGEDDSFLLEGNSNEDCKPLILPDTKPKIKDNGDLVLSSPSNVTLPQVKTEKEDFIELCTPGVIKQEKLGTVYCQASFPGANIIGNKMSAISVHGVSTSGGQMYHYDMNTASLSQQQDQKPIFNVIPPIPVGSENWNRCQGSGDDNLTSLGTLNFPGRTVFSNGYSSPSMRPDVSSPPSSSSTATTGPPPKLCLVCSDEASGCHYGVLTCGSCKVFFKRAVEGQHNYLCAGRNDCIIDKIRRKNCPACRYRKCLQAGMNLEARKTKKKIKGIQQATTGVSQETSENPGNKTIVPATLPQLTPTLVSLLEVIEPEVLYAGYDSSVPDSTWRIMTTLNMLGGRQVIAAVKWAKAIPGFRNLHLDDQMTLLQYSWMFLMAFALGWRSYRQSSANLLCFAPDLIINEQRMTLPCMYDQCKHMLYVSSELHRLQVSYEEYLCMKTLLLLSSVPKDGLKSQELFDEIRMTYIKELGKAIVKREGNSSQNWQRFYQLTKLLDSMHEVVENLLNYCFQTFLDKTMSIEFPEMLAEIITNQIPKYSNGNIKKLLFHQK

NS(=O)(=O)c1cc2c(cc1Cl)NCNS2(=O)=O
inactive: outcome [1] | Potency [2] > 92 µM | Potency [3] > 92 µM | Potency [4] > 92 µM | Potency [5] > 92 µM | Potency [6] > 92 µM | Potency [7] > 92 µM | activity change, negative = inhibition ([8]; at 17.2 µM (top of the series)) 3.92% and 9.7% | activity change, negative = inhibition ([8]; at 38 µM (top of the series)) 0.292% | outcome [9] | Potency [10] > 46 µM and > 20.6 µM | outcome [11] | activity change, negative = cytotoxicity [12] -6.72% | Potency [13] | outcome [14] | Potency [15] | Potency [16] | Potency [17] | outcome [18]

COc1cc2c(c(OC)c1OC)-c1ccc(OC)c(=O)cc1[C@@H](NC(C)=O)CC2
active: Potency [3] 2.81 nM and 1.63 nM | Potency [7] 9.09 nM and 5.26 nM | Potency [12] 0.01 µM | Potency [15] 0.126 µM | Potency [16] 5.01 nM and 3.98 nM | Potency [17] 25.1 nM and 20 nM
inactive: Potency [2] > 92 µM | Potency [4] > 92 µM | Potency [5] > 92 µM | Potency [6] > 92 µM | outcome [11] | Potency [13] | outcome [14] | outcome [18]

NC(=O)NO
inactive: outcome [1] | activity change, negative = inhibition ([8]; at 38 µM (top of the series)) 9.2% | outcome [9] | Potency [10] > 46 µM | outcome [11]

Cn1ccc2cc3c(cc21)CCN3C(=O)Nc1cccnc1
inactive: outcome [1] | activity change, negative = inhibition ([8]; at 38 µM (top of the series)) -1.4% | outcome [9] | Potency [10] > 46 µM | outcome [11]

O=C1c2c(O)ccc(O)c2C(=O)c2c(NCCNCCO)ccc(NCCNCCO)c21
inactive: outcome [9] | Potency [10] > 46 µM and > 20.6 µM | outcome [11]

Cc1ccc(C(=O)Nc2ccc(S(=O)(=O)O)c3cc(S(=O)(=O)O)cc(S(=O)(=O)O)c23)cc1NC(=O)c1cccc(NC(=O)Nc2cccc(C(=O)Nc3cc(C(=O)Nc4ccc(S(=O)(=O)O)c5cc(S(=O)(=O)O)cc(S(=O)(=O)O)c45)ccc3C)c2)c1
inactive: outcome [1] | activity change, negative = inhibition ([8]; at 38 µM (top of the series)) -19.8% | Potency [10] > 46 µM | outcome [11]

Clc1ccc2c(c1)C(N1CCNCC1)=Nc1ccccc1O2
inactive: outcome [1] | outcome [9] | Potency [10] > 46 µM and > 20.6 µM | outcome [11]

Nc1ccn([C@H]2CC[C@@H](CO)O2)c(=O)n1
inactive: Potency [2] > 92 µM | Potency [3] > 92 µM | Potency [4] > 92 µM | Potency [5] > 92 µM | Potency [6] > 92 µM | Potency [7] > 92 µM | outcome [11] | activity change, negative = cytotoxicity [12] -5.12% | Potency [13] | outcome [14] | Potency [15] | Potency [16] | Potency [17] | outcome [18]
